From PubChem BioAssay AID492972 (The Scripps Research Institute Molecular Screening Center, 2010) come the findings set out here.

The campaign covered roughly 340,000 compounds. About 930 (0.27%) were called active. The sample holds actives, similar compounds and a random draw of the others, so the mix is not that of the screen.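 Rule for the calls: active = inhibition above the screen-wide average of all tested compounds plus 3 SD (cut at about 25% in these data); inactive = the rest.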

A word on the inhibition: it is the drop in the measured response relative to a control, in per cent.

Chain of Platelet-activating factor acetylhydrolase IB subunit alpha1 (Homo sapiens) (Q15102 whole entry, looked up): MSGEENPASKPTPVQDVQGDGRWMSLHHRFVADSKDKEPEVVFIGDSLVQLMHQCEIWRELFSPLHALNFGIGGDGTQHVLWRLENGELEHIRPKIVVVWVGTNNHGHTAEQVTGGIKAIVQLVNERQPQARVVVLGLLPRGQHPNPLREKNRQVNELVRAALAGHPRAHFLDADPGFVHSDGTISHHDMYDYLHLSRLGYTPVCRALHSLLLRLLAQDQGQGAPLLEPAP

This assay has as its target Platelet-activating factor acetylhydrolase IB subunit alpha1 (Homo sapiens) (UniProt Q15102). Description: inhibition of PAF acetylhydrolase 1B subunit 3 – biochemical, fluorescence polarization, human, primary screen (AID 492972).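 Note: 0% = enzyme with DMSO only and 100% = wells lacking PAFAH1B3 protein.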 Particulars: recombinant PAFAH1B3, FP-rhodamine probe, at 3.39 µM, hits give high values.
In the case of `COc1cccc(C2CC(c3ccccc3)=NN2S(=O)(=O)c2ccccc2)c1OC` (configuration not stated), the inhibition is 0.58% (inactive).
With `CCOC(=O)C1=C(C)c2ccccc2OC1(C)C(=O)OCC` (configuration not stated), the inhibition was 2.09% (inactive).
With `COc1ccccc1NS(=O)(=O)N(C)C` the figure was -5.67% (inactive); with `Cc1cc(C)n(C(=O)CCNC(=O)c2ccccc2Cl)n1`, -1.83% (inactive); with `CC(C)CC[n+]1ccn(C2=C([O-])c3ccccc3C(=O)/C2=N\S(=O)(=O)c2ccccc2)c1`, 34.1% (active).
For `O=C(Nc1nc(-c2ccco2)c(-c2ccco2)s1)c1ccco1`, the inhibition is 15.7% (inactive).
Turning to `CC(c1ccco1)N(C(=O)COc1ccccc1[N+](=O)[O-])c1ccccn1` (configuration not stated), the inhibition is 10.8% (inactive).
In the case of `CN1C(c2ccc(F)cc2)=CS/C1=C(/C#N)c1nnc2n1-c1ccccc1SC2`, the inhibition is 25.7% (active).
On to `CCN1CCc2nc(NC(=O)c3cc(F)c(F)cc3Cl)sc2C1`, for which the inhibition is 1.2% (inactive).
With `CCC(C)NC(=O)CN(C1CCCCC1)S(C)(=O)=O` (configuration not stated) the figure was -2.01% (inactive); with `CC(C)c1ccc(S(=O)(=O)N2CCN(C(=O)CN3C(=O)NC(C)(c4ccccc4)C3=O)CC2)cc1` (configuration not stated), 5.24% (inactive); with `Cc1ccc(N2C(=O)S/C(=C/c3cn(C)c4ccccc34)C2=O)cc1`, 1.18% (inactive).
In the case of `Cc1ccc(N=C2NC(=O)/C(=C/C=C/c3ccco3)S2)cc1C`, the inhibition was -1.25% (inactive).
On to `N#CC(Cc1cc2ccccc2n1S(=O)(=O)c1ccccc1)OCc1ccccc1` (configuration not stated), for which the inhibition was 4.5% (inactive).
As to `Oc1cccc(/C=N/Nc2ccc(Cl)nn2)c1O`, the inhibition is 55.2% (active).
For `O=C(N/N=C/c1sc(N2CCCCC2)nc1-c1cccs1)c1cccnc1`, the inhibition was 26.1% (active).
As to `CC/C(=N\NC(=O)c1c(C)nc2ccccn12)c1ccc(Cl)cc1`, the inhibition is 2.04% (inactive).
Turning to `CCCCCC(=O)Nc1ccc(-c2cn3cccnc3n2)cc1`, the inhibition was 8.1% (inactive).
Take `O=C(Nc1ccc2ccccc2c1)Nc1ccc2snnc2c1`: the inhibition is -10.5% (inactive).
With `COc1ccc(NC(=O)C(Br)C(C)C)cc1` (configuration not stated) the figure was 3.86% (inactive); with `O=C(Nc1ccc(CN2CCOCC2)cc1)c1cc(Cl)ccc1Cl`, 7.42% (inactive).
Turning to `CCOC(=O)CC(NC(=O)C1c2ccccc2Oc2ccccc21)c1ccc(C)cc1` (configuration not stated), the inhibition was 6.13% (inactive).
`COc1ccc(C(=O)C(C)OC(=O)c2cccc(S(=O)(=O)Nc3c(C)n(C)n(-c4ccccc4)c3=O)c2)cc1` (configuration not stated): the inhibition is 10% (inactive).
With `O=C(COc1ccccc1)Nc1cc2c3c(c1)CC(=O)N3CCC2` the figure was 3.19% (inactive).
As to `Cc1c(-c2nn(C)c(=O)c3ccccc23)oc2ccc(F)cc2c1=O`, the inhibition was 37.7% (active).
In the case of `COC(=O)C1=C(C)N(C)C(=O)NC1c1ccc([N+](=O)[O-])o1` (configuration not stated), the inhibition is 0.98% (inactive).
As to `CC(=O)N(C1=C(Cl)C(=O)c2ccccc2C1=O)c1ccc(C(=O)O)cc1`, the inhibition was 39% (active).
On to `S=C(NCCCc1ccccc1)Nc1ccc(Br)cc1`, for which the inhibition was 7.28% (inactive).
Consider `COCCNC(=O)c1snc2ccc(Cl)cc12`, for which the inhibition was 8.07% (inactive).
Take `O=C(O)/C=C/c1ccc(OCCCF)cc1`: the inhibition is 9.5% (inactive).
As for `CC(C)c1ccc(-c2nn[nH]n2)cc1`, the inhibition is 5.47% (inactive).
For `CNC(=S)N/N=C/c1cn(Cc2ccc(C)cc2)c2ccccc12`, the inhibition was 3.79% (inactive).
Consider `O=[N+]([O-])c1ccc(N(CCO)Cc2ccccc2)c([N+](=O)[O-])c1`, for which the inhibition is 4.36% (inactive).
Take `CCC(=O)NCc1cc(-c2nn(C)c(=O)c3ccccc23)ccc1OC`: the inhibition was -3.52% (inactive).
The value for `COc1ccc(S(=O)(=O)N2CCOCC2)cc1NC(=O)Cc1coc2cc(C)ccc12` was 9.79% (inactive).
On to `O=C(OCC(=O)N1CCN(c2ccccc2)CC1)c1ccc([N+](=O)[O-])s1`, for which the inhibition is 53.8% (active).
With `CCC(C)C(NC(=O)C1CCC(=O)N1C(=O)OCc1ccccc1)C(=O)NC(C(=O)N1CCCC1C(N)=O)C(C)CC` (configuration not stated) the figure was -7.74% (inactive); with `O=Cc1cn(-c2ccccc2)nc1-c1ccccn1`, 0.88% (inactive); with `CCCCCNC(=O)C1c2ccccc2Oc2ccccc21`, -4.51% (inactive).
For `O=C(O)c1ccc(OCC2CCCO2)cc1` (configuration not stated), the inhibition is 10.9% (inactive).
Regarding `COc1ccc(-c2cc3n(n2)CCc2nc4ccccc4n2-3)cc1`, the inhibition was 1.18% (inactive).
Turning to `COC(=O)C1=C(C)NC2=C(C(=O)c3ccccc32)C1c1ccc(-c2ccc(C(=O)O)cc2)o1` (configuration not stated), the inhibition was 46.5% (active).
In the case of `O=C(Nc1ccccc1Cl)N1CCN(c2ccc3nncn3n2)CC1`, the inhibition was 2.34% (inactive).
Take `CC(C)c1ccc(NC(=O)[C@@H](NC(=O)N2CC(=O)Nc3ccccc32)C(C)C)cc1`: the inhibition was 6.6% (inactive).
With `CN(CC(=O)Nc1ccc(Cl)cc1)C(=O)CNC(=O)c1ccc2ccccc2c1` the figure was 5.2% (inactive).
For the molecule `N#CCC(=O)N/N=C/c1cn(Cc2ccc3ccccc3c2)c2ccccc12`, the inhibition is -0.94% (inactive).
On to `COC(=O)Cc1ccc(N(Cc2ccccc2F)S(=O)(=O)c2ccc(Br)cc2)cc1`, for which the inhibition is 8.61% (inactive).
With `C/C(=N\Nc1ccc(Cl)nn1)c1ccccc1O` the figure was 4.6% (inactive); with `CC(NCC(=O)Nc1ccccc1C(=O)NC1CC1)c1ccccc1Cl` (configuration not stated), 3.15% (inactive); with `Cc1cc(OCCN2CCCC2)cc(C(C)C)c1`, 3.65% (inactive).
As to `CN(C)C(=O)CCc1ccc2c3c([nH]c2c1)[C@]1(C)[C@@H](C(=O)N2CCOCC2)C[C@H](CC(=O)NCCc2ccccn2)C(=O)N1CC3`, the inhibition is 12.3% (inactive).
The value for `CC(C)(C)OC(=O)N1CCC(C(=O)Nc2cccc(C(=O)NCCc3ccccc3)c2)CC1` was -4.3% (inactive).
